Experimental data published in PubChem BioAssay AID1159580 (chemical genetic matrix, 2015).
“And” between values parts separate entries of the source, which are not always exact repeats. Identical values can stand only once. Among all 5,500 compounds or so, about 2,000 (36%) were called active. Another 18% or so got no clear call; they are omitted. Rule as the data show it: active = normalized growth mostly below about 0.91 (no sharp cut-off); inconclusive = no clear call, values can overlap the other calls; inactive = mostly above about 0.92. Some of the results follow.

Assay: chemical genetic growth profiling, strain panel (AID 1159580);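 also: tested at 20 µM; growth read once vehicle control cultures reached saturation at 30 °C; 1 = growth at the plate median or of vehicle wells; lower values mean less growth of the strain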
Conditions: S. cerevisiae deletion strains, growth OD

Measured: normalized growth

O=P1(N(CCCl)CCCl)NCCCO1 (stereo not drawn)
active: locus YKL085W, strain MDH1 (second series), active compounds read low 1.08 [resistant] | locus YKL085W, strain MDH1, active compounds read low 1.08 [resistant]
inactive: locus YJL187C, strain SWE1, active compounds read low 1.02 | locus YJR043C, strain POL32, active compounds read low 1.01 | locus YJR066W, strain TOR1, active compounds read low 1 | locus YJR075W, strain HOC1, active compounds read low 1 | locus YKL009W, strain mrt4, active compounds read low 0.957 | locus YKL068W, active compounds read low 1 | locus YKL160W, strain elf1, active compounds read low 1.03 | locus YKR001C, strain vps1, active compounds read low 1.03 | locus YKR026C, strain gcn3, active compounds read low 0.993 | locus YKR091W, strain srl3, active compounds read low 1.01 | locus YLL001W, strain dnm1, active compounds read low 1.04 | locus YLL026W, active compounds read low 1.01 | locus YLL041C, strain sdh2, active compounds read low 0.991 | locus YLR027C, strain aat2, active compounds read low 0.992 | locus YLR039C, strain RIC1, active compounds read low 1.02 | locus YLR058C, strain SHM2, active compounds read low 1.01 | locus YLR102C, strain apc9, active compounds read low 1.02 | locus YLR113W, strain HOG1, active compounds read low 0.994 | locus YLR221C, strain rsa3, active compounds read low 1.07 | locus YLR258W, strain gsy2, active compounds read low 1.01 | locus YLR262C, strain YPT6 (second series), active compounds read low 1.01 | locus YLR262C, strain YPT6, active compounds read low 1.01 | locus YLR268W, strain sec22, active compounds read low 1.03 | locus YLR320W, strain mms22, active compounds read low 1.05 | locus YLR330W, strain CHS5, active compounds read low 1.01 | locus YLR342W, strain FKS1 (second series), active compounds read low 1.02 | locus YLR342W, strain FKS1, active compounds read low 1 | locus YLR357W, strain rsc2, active compounds read low 0.984 | locus YLR370C, strain arc18, active compounds read low 1.02 | locus YLR371W, strain rom2, active compounds read low 1.02 | locus YLR384C, strain iki3, active compounds read low 1 | locus YLR418C, strain cdc73, active compounds read low 1.1 | locus YML016C, strain PPZ1, active compounds read low 1 | locus YML032C, strain rad52, active compounds read low 1.03 | locus YML120C, strain ndi1, active compounds read low 1.04 | locus YML124C, strain tub3, active compounds read low 1.04 | locus YMR058W, strain fet3, active compounds read low 0.99 | locus YMR078C, strain ctf18, active compounds read low 1.03 | locus YMR125W, strain sto1, active compounds read low 0.981 | locus YMR129W, active compounds read low 0.991 | locus YMR205C, strain PFK2, active compounds read low 1.03 | locus YMR223W, strain ubp8, active compounds read low 1.05 | locus YMR231W, strain pep5, active compounds read low 0.997 | locus YMR263W, strain SAP30, active compounds read low 1.01 and 1 | locus YMR307W, strain GAS1, active compounds read low 1.03 and 0.994 | locus YNL067W, strain RPL9B, active compounds read low 1.01 | locus YNL071W, strain lat1, active compounds read low 0.991 | locus YNL128W, strain TEP1, active compounds read low 1.02 and 0.983 | locus YNL175C, strain NOP13, active compounds read low 0.989 | locus YNL183C, strain NPR1, active compounds read low 0.946 | locus YNL197C, strain WHI3, active compounds read low 0.976 | locus YNL209W, strain ssb2, active compounds read low 1.01 | locus YNL224C, strain SQS1, active compounds read low 0.995 | locus YNL233W, strain BNI4, active compounds read low 1.02 | locus YNL248C, strain rpa49, active compounds read low 0.914 | locus YNL250W, strain rad50, active compounds read low 1.03 | locus YNL271C, strain bni1, active compounds read low 1.02 | locus YNL298W, strain CLA4, active compounds read low 1.04 | locus YNL307C, strain MCK1, active compounds read low 1.02 | locus YNL322C, strain KRE1 (second series), active compounds read low 1.01 | locus YNL322C, strain KRE1, active compounds read low 0.996 | locus YNR049C, strain mso1, active compounds read low 0.993 | locus YNR052C, strain pop2, active compounds read low 1.02 | locus YOL147C, strain pex11, active compounds read low 1.02 | locus YOR001W, strain rrp6, active compounds read low 0.934 | locus YOR061W, strain CKA2, active compounds read low 1.02 | locus YOR069W, strain VPS5, active compounds read low 1.01 | locus YOR070C, strain gyp1, active compounds read low 1.01 | locus YOR080W, strain dia2, active compounds read low 1.01 | locus YOR083W, strain WHI5 (second series), active compounds read low 0.978 | locus YOR083W, strain WHI5, active compounds read low 1.05 | locus YOR106W, strain vam3, active compounds read low 1.06 | locus YOR136W, strain idh2, active compounds read low 1.03 | locus YOR144C, strain elg1, active compounds read low 1.05 | locus YOR184W, strain ser1, active compounds read low 1.08 | locus YOR231W, strain MKK1, active compounds read low 1 | locus YOR265W, strain rbl2, active compounds read low 1.01 | locus YOR270C, strain vph1, active compounds read low 1.04 | locus YOR290C, strain snf2, active compounds read low 1.03 | locus YOR316C, strain cot1, active compounds read low 1.04 | locus YPL051W, strain arl3, active compounds read low 1.02 | locus YPL055C, strain LGE1, active compounds read low 1 | locus YPL078C, strain atp4, active compounds read low 0.991 | locus YPL106C, strain sse1, active compounds read low 1.04 | locus YPL240C, strain hsp82, active compounds read low 1 | locus YPL256C, strain CLN2, active compounds read low 0.992 | locus YPR119W, strain clb2, active compounds read low 1.03 | locus YPR141C, strain kar3, active compounds read low 1.01 | locus YPR163C, strain tif3, active compounds read low 1.02 | locus YPR167C, strain met16, active compounds read low 1.02 | strain wtn01, active compounds read low 1.06
